Source: PubChem BioAssay (NCATS)
Inconclusive results are not listed. Where a call stands in place of a potency, no number is given. Calls of active or inactive are those of the source. Calls come from the whole dose curve; as a rule, active = well fitted inhibition curve with a large enough effect; inconclusive = small, poorly fitted or top-dose-only effect; inactive = flat fitted curve, though single readings scatter.

System: MCC-26
Experiment: qHTS assay to identify novel small-molecules to repurpose for Merkel cell carcinoma treatment (AID 1296009); note: nearly all actives have a fitted effect of over 60% in size
Settings: MCC and control cell lines, CellTiter-Glo viability, 72 h; series mostly up to 46 µM
How it was run: (§1)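 Dose-response viability screen; 72 hr exposure at 37 degree celsius; CellTiter-Glo added, 10 min room temperature, luminescence read; RLUs scaled between no-cell and DMSO wells.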
Potency is the fitted concentration of half-maximal effect.

Row | SMILES | Potency
1 | C[C@H]1[C@@H](OC(=O)CCC(=O)O)O[C@@H]2O[C@@]3(C)CC[C@@H]4[C@H](C)CC[C@@H]1[C@@]24OO3 | inactive
2 | Cn1cc(-c2ccc3ncc(Cc4ccc5ncccc5c4)n3n2)cn1 | inactive
3 | CN1CCc2c(c3ccccc3n2Cc2ccc(C(=O)NO)cc2)C1 | inactive
4 | CCc1nc(-c2cccc(C)c2)c(-c2ccnc(NC(=O)c3ccccc3)c2)s1 | inactive
5 | CCN(CC)CCNC(=O)c1c(C)[nH]c(C=C2C(=O)Nc3ccc(F)cc32)c1C | 38.2 µM (active)
6 | CCOc1cc2ncc(C#N)c(Nc3ccc(OCc4ccccn4)c(Cl)c3)c2cc1NC(=O)C=CCN(C)C | inactive
7 | Nc1nc(=O)n([C@H]2C[C@H](O)[C@@H](CO)O2)cc1F | inactive
8 | Nc1nc(N)c2nc(-c3cccc(O)c3)c(-c3cccc(O)c3)nc2n1 | inactive
9 | C[C@@]12C(=O)OC(=O)[C@@]1(C)C1CCC2O1 | 6.62 µM (active)
10 | O=C(Nc1cccc(Nc2ncc(Br)c(NCCc3cnc[nH]3)n2)c1)N1CCCC1 | 11.8 µM (active)
11 | Cc1cnc(Nc2ccc(CN3CCOCC3)cc2)nc1Nc1cccc(S(=O)(=O)NC(C)(C)C)c1 | 8.33 µM (active)
12 | CCN(CC)CCCCNc1ncc2c(n1)N(C)C(=O)N(c1c(Cl)c(OC)cc(OC)c1Cl)C2 | inactive
13 | CO[C@@H]1[C@@H](O)[C@H](O)[C@@H](n2c3c(Cl)cccc3c3c4c(c5c6cccc(Cl)c6[nH]c5c32)C(=O)NC4=O)O[C@@H]1CO | 1.18 µM (active)
14 | CC(C(C)N1CC(=O)NC(=O)C1)N1CC(=O)NC(=O)C1 (stereo unspecified) | inactive
15 | COc1cccc2c1C(=O)c1c(O)c3c(c(O)c1C2=O)C[C@@](O)(C(=O)CO)C[C@H]3O[C@H]1C[C@H](N)[C@H](O)[C@H](C)O1 | 2.35 µM (active)
16 | C[C@@H](Cc1cc2c(c(C(N)=O)c1)N(CCCO)CC2)NCCOc1ccccc1OCC(F)(F)F | inactive
17 | CCOC(=O)[C@@H](N)Cc1ccc(-c2cc(O[C@H](c3ccc(Cl)cc3-n3ccc(C)n3)C(F)(F)F)nc(N)n2)cc1 | inactive
18 | CC(C)N1[N]C(=C2C=c3cc(O)ccc3=N2)c2c(N)ncnc21 | 14.8 µM (active)
19 | CC(=O)NCC(=O)N1[C@H]2CC[C@H]1c1cc(Nc3ncc(C(F)(F)F)c(NC4CCC4)n3)ccc12 | 3.72 µM (active)
20 | CC(C)c1cc(C(C)C)c(CC(=O)NS(=O)(=O)Oc2c(C(C)C)cccc2C(C)C)c(C(C)C)c1 | inactive
21 | N=c1ccn2c(n1)O[C@H]1[C@@H](O)[C@@H](CO)O[C@H]12 | inactive

System: MKL-1
Experiment: as above
Settings: MCC and control cell lines, CellTiter-Glo viability, 72 h; series mostly up to 46 µM
How it was run: as §1

Row | SMILES | Potency
22 | C[C@H]1[C@@H](OC(=O)CCC(=O)O)O[C@@H]2O[C@@]3(C)CC[C@@H]4[C@H](C)CC[C@@H]1[C@@]24OO3 | 10.5 µM (active)
23 | CC(=O)O[C@@]12CO[C@H]1C[C@H](O)[C@@]1(C)C(=O)[C@H](O)C3=C(C)[C@@H](OC(=O)C(O)[C@@H](NC(=O)OC(C)(C)C)c4ccccc4)C[C@@](O)([C@@H](OC(=O)c4ccccc4)[C@@H]21)C3(C)C (stereo partly specified) | inactive
24 | c1cncc(CN2CCC(n3ncc4c(N5CCOCC5)nc(-c5ccc6[nH]ccc6c5)nc43)CC2)c1 | inactive
25 | Cn1cc(-c2ccc3ncc(Cc4ccc5ncccc5c4)n3n2)cn1 | inactive
26 | COC1=C2C[C@@H](C)C[C@H](OC)[C@@H](O)[C@@H](C)C=C(C)[C@H](OC(N)=O)[C@@H](OC)C=CC=C(C)C(=O)NC(=CC1=O)C2=O | 11.8 µM (active)
27 | CCN(CC)CCNC(=O)c1c(C)[nH]c(C=C2C(=O)Nc3ccc(F)cc32)c1C | 12.1 µM (active)
28 | CCOc1cc2ncc(C#N)c(Nc3ccc(OCc4ccccn4)c(Cl)c3)c2cc1NC(=O)C=CCN(C)C | inactive
29 | C[C@H](NCc1ccc(OCc2cccc(F)c2)cc1)C(N)=O | 10.5 µM (active)
30 | Cc1cnc(Nc2ccc(CN3CCOCC3)cc2)nc1Nc1cccc(S(=O)(=O)NC(C)(C)C)c1 | 11.8 µM (active)
31 | CCN(CC)CCCCNc1ncc2c(n1)N(C)C(=O)N(c1c(Cl)c(OC)cc(OC)c1Cl)C2 | inactive
32 | COc1cc2ncnc(Nc3cccc(Br)c3)c2cc1OC | inactive
33 | CO[C@@H]1[C@@H](O)[C@H](O)[C@@H](n2c3c(Cl)cccc3c3c4c(c5c6cccc(Cl)c6[nH]c5c32)C(=O)NC4=O)O[C@@H]1CO | 0.332 µM (active)
34 | COc1ccc(Nc2cc(-c3cnc(N)nc3)nc(N3CCOCC3)n2)cn1 | inactive
35 | Cc1[nH]c(C=C2C(=O)Nc3ccccc32)c(C)c1CCC(=O)O | 0.372 µM (active)
36 | CC(C(C)N1CC(=O)NC(=O)C1)N1CC(=O)NC(=O)C1 (stereo unspecified) | inactive
37 | COc1cccc2c1C(=O)c1c(O)c3c(c(O)c1C2=O)C[C@@](O)(C(=O)CO)C[C@H]3O[C@H]1C[C@H](N)[C@H](O)[C@H](C)O1 | 0.118 µM (active)
38 | CNC(=O)c1ccc(Nc2cc(Nc3ccccc3S(=O)(=O)C(C)C)c3cc[nH]c3n2)nc1 | 2.64 µM (active)
39 | CCOC(=O)N1CCN([N+]([O-])=NOc2ccc([N+](=O)[O-])cc2[N+](=O)[O-])CC1 | 10.5 µM (active)
40 | CCN(CC)Cc1ccc2cc(COC(=O)Nc3ccc(C(=O)NO)cc3)ccc2c1 | 1.87 µM (active)
41 | C[C@@H](Cc1cc2c(c(C(N)=O)c1)N(CCCO)CC2)NCCOc1ccccc1OCC(F)(F)F | inactive
42 | CCOC(=O)[C@@H](N)Cc1ccc(-c2cc(O[C@H](c3ccc(Cl)cc3-n3ccc(C)n3)C(F)(F)F)nc(N)n2)cc1 | inactive
43 | Cn1cc(C2=C(c3c4n(c5ccccc35)CCC(CN)C4)C(=O)NC2=O)c2ccccc21 (stereo unspecified) | 20.9 µM (active)
44 | CC(C)N1[N]C(=C2C=c3cc(O)ccc3=N2)c2c(N)ncnc21 | 10.5 µM (active)
45 | CC(=O)NCC(=O)N1[C@H]2CC[C@H]1c1cc(Nc3ncc(C(F)(F)F)c(NC4CCC4)n3)ccc12 | 0.209 µM (active)
46 | CC(C)c1cc(C(C)C)c(CC(=O)NS(=O)(=O)Oc2c(C(C)C)cccc2C(C)C)c(C(C)C)c1 | inactive
